Shiga toxin inh: A qHTS for Small Molecule Inhibitors of Shiga Toxin; AID 2315, 2010; inhibition, % at 38.7 µM; Vero cells, Shiga toxin protein synthesis inhibition reporter; 290,000 tested, 9.2% active; in the data active = inhibition mostly above about 28%, no sharp cut-off; inactive = mostly below about 43%
Pf growth 96h: Primary qHTS for delayed death inhibitors of the malarial parasite plastid, 96 hour incubation. Potency, µM (highest dose often 28.7 µM), most hits filed as inhibitors. P. falciparum luciferase reporter growth, 96 h. 320,000 tested, 6.9% active. AID 504834, 2011
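Luminescence readout: decreased luciferase signal marks inhibited growth of reporter-expressing P. falciparum in infected red cells (2% hematocrit, 0.05% parasitemia final), exposed to compound two generations (96 h, 37 C, 5% CO2).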
Pf growth 48h: Primary qHTS for delayed death inhibitors of the malarial parasite plastid, 48 hour incubation. 310,000 tested, 5.9% active. AID 504832, 2011. P. falciparum luciferase growth in erythrocytes, 48 h. Potency, µM (titrated, usually from 28.7 µM), most hits filed as inhibitors
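Parasite viability was followed by luminescence of a genomically integrated firefly luciferase. Cultures held 0.1% parasitemia at 2% hematocrit (final), incubated under 5% CO2 at 37 C.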
CHX counter: Cycloheximide Counterscreen for Small Molecule Inhibitors of Shiga Toxin; cell reporter, cycloheximide protein synthesis inhibition counterscreen; max response, %; 300,000 tested, 12% active; AID 2314, 2010; in the data active = max response mostly above about 13%, no sharp cut-off; inactive = mostly below about 14%; note: read at 38.3 µM for the half of the compounds with a filed dose
Each line names hits and unclear results; the compound was inactive in the other large screens. Compounds with a hit are over-represented: about 21% of the library has one in this group of screens. Unless noted, calls come from the whole dose curve; as a rule, active = well fitted inhibition curve with a large enough effect; inconclusive = small, poorly fitted or top-dose-only effect, or another doubt; inactive = no such curve, though single readings can be large or run the other way.

COc1ccc(CNC(=O)CN2C(=O)COc3ccc(S(=O)(=O)N4CCC(C)CC4)cc32)cc1	Pf growth 96h 13.1µM
COc1ccc(COC(=O)Nc2cn(C)nc2C(F)(F)F)cc1	none
CCOC(=O)C1CCN(C(C(=O)NC2CCCC2)c2ccc(C)cc2)CC1 (stereo not drawn)	Pf growth 96h 10.4µM (no result: Pf growth 48h)
COc1cccc(CNc2cnc3ccccc3c2)c1O	Shiga toxin inh 44, Pf growth 96h inconclusive, CHX counter 30
CC(C)CCNC(=O)Cn1c(=O)oc2cc(S(=O)(=O)N3CCc4ccccc43)ccc21	Pf growth 96h 11.7µM (no result: Pf growth 48h)
c1ccc(N2CCN(c3nnc(Cc4cccnc4)c4ccccc34)CC2)nc1	Pf growth 48h 7.38µM
O=C(NCc1ccccc1)c1cccc(COc2cccc(Cl)c2)c1	none
O=C(N/N=C/c1ccncc1)c1ccc2c(c1)OCO2	Shiga toxin inh 76, Pf growth 96h inconclusive, CHX counter 24
CNc1nc2c(c(=O)n(C)c(=O)n2C)n1Cc1ccccc1	none
CC(=O)c1cc(F)c(N2CCN(C(=O)c3ccco3)CC2)cc1C	CHX counter 31 (no result: Pf growth 96h)
CCN(CC)CCNS(=O)(=O)c1ccc(OC)c(Br)c1	none (no result: Pf growth 48h)
CCN(CC)CCCN(Cc1cc2cc3c(cc2[nH]c1=O)OCO3)C(=O)Nc1ccccc1OC	Pf growth 96h 10.4µM, Pf growth 48h inconclusive
CC(=O)[C@H]1CC[C@H]2C3CC[C@H]4C[C@](C)(O)CC[C@]4(C)C3CC[C@]12C (stereo partly drawn)	none (no result: Pf growth 96h, Pf growth 48h)
O=C(NCc1cc([N+](=O)[O-])ccc1O)c1cccnc1Sc1ccccc1	Pf growth 96h 12µM, Pf growth 48h inconclusive
COc1ccc(C(CNC(=O)c2oc3ccc(C)cc3c2C)N2CCCCC2)cc1 (stereo not drawn)	Pf growth 96h inconclusive, Pf growth 48h inconclusive
O=C(CC1Sc2ccccc2NC1=O)NCc1ccccc1 (stereo not drawn)	Pf growth 48h inconclusive
CC(C)(C)NC(=O)[C@@H]1C[C@@H]2CCCC[C@@H]2CN1C[C@@H](O)[C@H](Cc1ccccc1)NC(=O)[C@H](CC(N)=O)NC(=O)c1ccc2ccccc2n1	Pf growth 96h 15.1µM, Pf growth 48h inconclusive
O=C(CSCC(=O)N1CCN(c2ccccc2)CC1)Nc1nc(-c2ccc(Cl)s2)cs1	Pf growth 96h inconclusive, Pf growth 48h inconclusive
CCCCn1c(CN2CCN(c3ccccc3)CC2)nc2c1c(=O)n(C)c(=O)n2C	Pf growth 96h inconclusive, Pf growth 48h inconclusive
S=c1[nH]nc(-c2ccc3ccccc3n2)n1-c1ccc(Cl)cc1	Pf growth 96h 0.586µM
COc1ccccc1Nc1nc2ccccc2n2cnnc12	none
COC(=O)[C@@H]1[C@@H]2C[C@H]3c4[nH]c5cc(OC)ccc5c4CCN3C[C@@H]2C[C@H](OC(=O)/C=C\c2cc(OC)c(OC)c(OC)c2)[C@H]1OC	Pf growth 96h inconclusive, Pf growth 48h 5.1µM (no result: Shiga toxin inh, CHX counter)
Cc1ccc(Sc2ncccc2C(=O)NCc2cc([N+](=O)[O-])ccc2O)c(C)c1	Shiga toxin inh 104, Pf growth 96h inconclusive, CHX counter 66
Cc1ccc2nc(CNC(=O)C3CCC(=O)N(Cc4ccccc4F)C3)cn2c1 (stereo not drawn)	none
O=C1c2ccccc2NC(c2ccco2)N1NS(=O)(=O)c1ccccc1 (stereo not drawn)	Pf growth 96h inconclusive
Cc1ccc(C)c(N2CCN(C(=O)CCS(=O)(=O)c3ccc4c(c3)oc(=O)n4C)CC2)c1	Pf growth 96h inconclusive, Pf growth 48h inconclusive
O=C(N/N=C\C=C\c1ccc(Br)cc1)c1ccc2c(c1)OCO2	Shiga toxin inh 23, CHX counter 9.9
O=C(COC(=O)c1ccc2ccccc2c1O)NCC(F)(F)F	Shiga toxin inh 69.3, CHX counter 22.3
CCCCN1CC(=O)N2[C@H](c3ccc(Cl)cc3)[C@@H]3C(=O)N(CC)C(=O)[C@@H]3[C@]2(C)C1=O	none
Clc1cncc(Cl)c1N/N=C/c1ccccc1	Shiga toxin inh 48.1, CHX counter 28.8
CCn1c(/C=N/c2nc3ccccc3n2C)nc2ccccc21	CHX counter 13
CC1CC1C(=O)Nc1nc2ccc(S(C)(=O)=O)cc2s1 (stereo not drawn)	Shiga toxin inh 59, CHX counter 28
Cc1csc(=O)n1CCC(=O)OCC(=O)Nc1cccc(C#N)c1	none (no result: Shiga toxin inh, CHX counter)
CNC(=O)c1nn(-c2ccc(C)cc2)ccc1=O	none
Cc1ccc(C)c(N(CC(=O)NC2CCCC2)S(=O)(=O)c2ccccc2)c1	Pf growth 96h 13.1µM
